Assay outcomes deposited in PubChem BioAssay by several laboratories.
Rows were chosen to be rich in hits. Some 5.4% of all compounds tested hit in one or more screens of this group.
PfM18AAP inh-1: PfM18AAP enzyme inhibition | AID 1822 | 290,000 compounds, 1.2% hits | recombinant PfM18AAP, H-Glu-NHMec fluorogenic cleavage | inhibition, % at 7.35 µM;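 active = inhibition above the campaign mean inhibition over all tested compounds plus 3 SD, cut at about 28% in these data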
SMARCA2 act: increases SMARCA2 function in MMTV reporter cells; MG213 cells, MMTV-luciferase reporter, dexamethasone, overnight; 370,000 compounds, 1% hits; activation, % at 9.1 µM; in the data active = activation above about 7.8%
Exocytosis inh: lytic granule exocytosis inhibition. 360,000 compounds, 0.66% hits. AID 651702. inhibition, % at 10 µM. TALL-104 LAMP-1 surface exposure, flow cytometry; cells stimulated with thapsigargin and PMA;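 active = inhibition above about 55%, limit read from the data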
beta cell repl: induces beta-cell replication in MIN6 cells | MIN6 cells proliferation, ATPlite luminescence, 48 h; cells starved in 0.2% serum; 100% = growth in 10% serum | proliferation, % at 10 µM | 330,000 compounds, 0.29% hits | AID 2380;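 active = compounds whose signal lies at least 3.5 SD above the mean of all wells on their plate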
GASC-1 inh: inhibitors of human GASC-1 (JMJD2C) demethylase; GST-JMJD2C(1-420) H3K9me3 demethylation, DELFIA europium; 330,000 compounds, 0.069% hits; AID 2099; inhibition, % at 2.35 µM; Q9H3R0;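 active = more than half of a compound's replicate wells show inhibition beyond 50%, single wells judged on their own value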;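 also: signal counts dimethyl H3K9 product captured on neutravidin plate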
ALR H2O2 inh: human ALR oxidase inhibition via reduced H2O2; P55789; purified ALR, DTT oxidation, H2O2 HRP-luminol luminescence; inhibition, % (concentration not given with the values); 290,000 compounds, 3.8% hits;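 active = mean replicate inhibition above about 79%, with every replicate also reaching it, limit read from the data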
Target sequence (P55789 whole entry, looked up): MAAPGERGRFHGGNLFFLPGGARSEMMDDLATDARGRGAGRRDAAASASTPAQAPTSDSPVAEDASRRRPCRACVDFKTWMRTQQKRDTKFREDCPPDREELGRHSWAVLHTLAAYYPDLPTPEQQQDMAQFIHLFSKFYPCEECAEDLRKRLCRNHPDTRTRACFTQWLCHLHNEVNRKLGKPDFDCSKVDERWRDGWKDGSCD
PfM18AAP inh-2: confirmation of Plasmodium falciparum M18 aspartyl aminopeptidase inhibitors; shares compounds with PfM18AAP inh-1; recombinant PfM18AAP, H-Glu-NHMec fluorogenic cleavage; 2,400 compounds, 28% hits; inhibition, % at 7.35 µM; AID 2170;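 active = mean inhibition over replicate wells above the hit cutoff set for the earlier primary screen, cut at about 29% in these data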
CTSL1 confirm: counter-screen for PFM18AAP inhibitors: confirmation of human cathepsin L inhibitors; purified cathepsin L1, Z-Leu-Arg-MCA fluorescence; inhibition, % at 5.96 µM; AID 2178; shares compounds with PfM18AAP inh-1; 2,400 tested, under 10 active;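 active = average inhibition across replicates above the hit cutoff set in the earlier primary screen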
Target sequence (P07711 whole entry, looked up): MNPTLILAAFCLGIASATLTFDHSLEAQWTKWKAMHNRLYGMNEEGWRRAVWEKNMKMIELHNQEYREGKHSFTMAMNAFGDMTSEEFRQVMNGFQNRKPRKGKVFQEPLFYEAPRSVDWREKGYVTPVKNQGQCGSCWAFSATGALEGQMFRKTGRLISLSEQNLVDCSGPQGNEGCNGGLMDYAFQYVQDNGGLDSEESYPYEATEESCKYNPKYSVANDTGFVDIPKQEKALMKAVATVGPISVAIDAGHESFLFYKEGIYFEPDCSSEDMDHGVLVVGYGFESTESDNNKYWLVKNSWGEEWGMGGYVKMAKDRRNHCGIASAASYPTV
A number is an active result.

Results for CCN(CC)c1ccc(NS(=O)(=O)c2ccc(-c3ccc(=O)[nH]n3)o2)c(C)c1 ?
PfM18AAP inh-1: 45; SMARCA2 act: inactive; Exocytosis inh: inactive; beta cell repl: inactive; GASC-1 inh: inactive; ALR H2O2 inh: 100; PfM18AAP inh-2: inactive; CTSL1 confirm: inactive

Results for CCN1C(=O)[C@H]2[C@@H](c3ccc(OC)cc3)N[C@]3(CCCN(Cc4ccc(Br)cc4)C3=O)[C@H]2C1=O ?
SMARCA2 act: inactive; Exocytosis inh: inactive

What do the screens show for `O=C(NCCc1c[nH]c2ccccc12)OCc1cn(-c2ccccc2Cl)nn1`?
SMARCA2 act: inactive

Results for CSc1ccc(/C=C2\C(=N)N3N=C(CC(=O)N4CCOCC4)SC3=NC2=O)cc1 ?
PfM18AAP inh-1: inactive; SMARCA2 act: inactive; Exocytosis inh: inactive; GASC-1 inh: inactive; ALR H2O2 inh: inactive

Results for CCCCn1cnc2c(=S)nc(N)[nH]c21 ?
PfM18AAP inh-1: 40; SMARCA2 act: inactive; Exocytosis inh: inactive; beta cell repl: inactive; GASC-1 inh: inactive; ALR H2O2 inh: inactive; PfM18AAP inh-2: inactive; CTSL1 confirm: inactive

Results for CCN1CCC2(CC1)C(C#N)=C(N)Oc1c2sc2nc(C)cc(C)c12 ?
PfM18AAP inh-1: 33; SMARCA2 act: inactive; Exocytosis inh: inactive; beta cell repl: inactive; GASC-1 inh: inactive; ALR H2O2 inh: inactive; PfM18AAP inh-2: inactive; CTSL1 confirm: inactive

Results for COC(=O)C1=C(C)N(Cc2ccccc2C(F)(F)F)C(=NCc2ccc(OC)cc2)NC1c1ccc(Cl)cc1 (configuration not stated) ?
SMARCA2 act: inactive

What do the screens show for `CC(=O)c1sc2nsc(SCCN3CCCC3)c2c1N`?
PfM18AAP inh-1: 32; SMARCA2 act: inactive; Exocytosis inh: inactive; beta cell repl: inactive; GASC-1 inh: inactive; ALR H2O2 inh: inactive; PfM18AAP inh-2: inactive; CTSL1 confirm: inactive

Results for CCCCCCN1CCS(=O)(=O)N(Cc2ccc(Cl)cc2)C(C(=O)OC)C1 (configuration not stated) ?
SMARCA2 act: inactive

Results for CC(C)CNC(=O)OCc1cn(Cc2ccc(F)cc2F)nn1 ?
SMARCA2 act: inactive

How did O=C(O)c1ccc2c(c1)C(=O)/C(=C\c1ccco1)C2=O do in these assays?
PfM18AAP inh-1: 42; SMARCA2 act: inactive; Exocytosis inh: inactive; beta cell repl: inactive; GASC-1 inh: inactive; ALR H2O2 inh: inactive; PfM18AAP inh-2: 40; CTSL1 confirm: inactive

How did CC1(C)CC(=O)C/C(=N\NC(=S)NCc2ccccc2)C1 do in these assays?
PfM18AAP inh-1: 43.4; SMARCA2 act: inactive; Exocytosis inh: inactive; beta cell repl: inactive; GASC-1 inh: inactive; ALR H2O2 inh: inactive; PfM18AAP inh-2: 37.7; CTSL1 confirm: inactive

How did S=C(NCc1ccco1)N/N=C/c1ccncc1 do in these assays?
PfM18AAP inh-1: inactive; SMARCA2 act: inactive; Exocytosis inh: inactive; beta cell repl: inactive; GASC-1 inh: inactive; ALR H2O2 inh: inactive

How did COc1ccc(NC(=O)c2sc3nc(N4CCCC4)c4c(c3c2N)CC(C)(C)OC4)cc1 do in these assays?
PfM18AAP inh-1: inactive; SMARCA2 act: inactive; Exocytosis inh: inactive; beta cell repl: inactive; GASC-1 inh: inactive; ALR H2O2 inh: inactive

What do the screens show for `O=C(CCCn1c(SCC(=O)c2ccc(O)c(O)c2)nc2ccccc2c1=O)NCC1CCCO1` (configuration not stated)?
PfM18AAP inh-1: 52.8; SMARCA2 act: inactive; Exocytosis inh: inactive; beta cell repl: inactive; GASC-1 inh: inactive; ALR H2O2 inh: 98.8; PfM18AAP inh-2: 38.5; CTSL1 confirm: inactive

How did COc1cccc(Nc2nc(-c3ccc(O)cc3)cs2)c1 do in these assays?
PfM18AAP inh-1: 43; SMARCA2 act: inactive; Exocytosis inh: inactive; beta cell repl: inactive; GASC-1 inh: inactive; ALR H2O2 inh: inactive; PfM18AAP inh-2: 34; CTSL1 confirm: inactive

What do the screens show for `Cc1[nH]nc2c1C(c1cc(Br)cs1)C(C#N)=C(N)O2` (configuration not stated)?
PfM18AAP inh-1: 72; SMARCA2 act: inactive; Exocytosis inh: inactive; beta cell repl: inactive; GASC-1 inh: inactive; ALR H2O2 inh: inactive; PfM18AAP inh-2: 62; CTSL1 confirm: inactive

Results for CCOC(=O)c1c(NC(=O)CSc2ncn[nH]2)sc(C)c1C ?
PfM18AAP inh-1: 48; SMARCA2 act: inactive; Exocytosis inh: inactive; beta cell repl: inactive; GASC-1 inh: inactive; PfM18AAP inh-2: inactive; CTSL1 confirm: inactive

What do the screens show for `COC(=O)[C@@]12CCCCC3=C1N(CCC3)C(=O)[C@H]2CC(=O)N1CCC(c2ccccc2)CC1`?
SMARCA2 act: inactive

How did Nc1c(C(=O)N2CCOCC2)sc2nc(N3CCOCC3)c3c(c12)CCCC3 do in these assays?
PfM18AAP inh-1: 37; SMARCA2 act: inactive; Exocytosis inh: inactive; beta cell repl: inactive; GASC-1 inh: inactive; ALR H2O2 inh: inactive; PfM18AAP inh-2: inactive; CTSL1 confirm: inactive

How did COc1ccc(-c2csc(C(O)c3ccc(F)cc3)n2)cc1 (configuration not stated) do in these assays?
SMARCA2 act: inactive; Exocytosis inh: inactive

What do the screens show for `Cc1ccc(NC(=O)CSc2nnc(-c3ccccn3)n2C)cc1`?
PfM18AAP inh-1: inactive; SMARCA2 act: inactive; Exocytosis inh: inactive; beta cell repl: inactive; GASC-1 inh: inactive; ALR H2O2 inh: inactive

What do the screens show for `CCCCCCCCN1C(=O)[C@@H](CC(=O)NCC2CCCCC2)C[C@@]2(C(=O)OC)C1=C[C@H](C(C)C)O[C@@H]2C1CC1`?
SMARCA2 act: inactive

Results for O=C(Nc1ccc2c(c1)OCCO2)NC1(C(F)(F)F)Oc2ccccc2O1 ?
PfM18AAP inh-1: 59.2; SMARCA2 act: inactive; Exocytosis inh: inactive; beta cell repl: inactive; GASC-1 inh: inactive; ALR H2O2 inh: inactive; PfM18AAP inh-2: inactive; CTSL1 confirm: inactive

What do the screens show for `CN1CCC2(CC1)N=C(c1ccc(F)cc1)C(=S)N2C(=O)c1ccccc1`?
PfM18AAP inh-1: 33; SMARCA2 act: inactive; Exocytosis inh: inactive; beta cell repl: inactive; GASC-1 inh: inactive; ALR H2O2 inh: inactive; PfM18AAP inh-2: inactive; CTSL1 confirm: inactive

Results for N#CC1=C(N)C(C#N)(C#N)C2(CCC3(CC2)OCCO3)C2CC3(CC=C12)OCCO3 (configuration not stated) ?
PfM18AAP inh-1: 55.2; SMARCA2 act: inactive; Exocytosis inh: inactive; beta cell repl: inactive; GASC-1 inh: inactive; ALR H2O2 inh: inactive; PfM18AAP inh-2: inactive; CTSL1 confirm: inactive

What do the screens show for `CC1(C(=O)CSc2nc3ccccc3[nH]2)CCC(=O)O1` (configuration not stated)?
PfM18AAP inh-1: inactive; SMARCA2 act: inactive; Exocytosis inh: inactive; beta cell repl: inactive; GASC-1 inh: inactive; ALR H2O2 inh: inactive

What do the screens show for `O=C(NCCCn1ccnc1)c1ccc(F)cc1`?
PfM18AAP inh-1: inactive; SMARCA2 act: inactive; Exocytosis inh: inactive; beta cell repl: inactive; GASC-1 inh: inactive; ALR H2O2 inh: inactive
